The results in this text go back to paper PMC11995724, “Antibiotic target discovery by integrated phenotypic and activity-based profiling of electrophilic fragments” (Cell chemical biology, 2025).

Structures are written as SMILES. Hit rate of the full screen: of about 3,200 compounds, about 110 (3.4%) showed an effect of 50% or more. Only a selection was taken, and strong results are over-represented in it overall.

The test system of the assay is T1, V. cholerae SAD30.
T1 construct: SAD30
Details: species or system S. aureus MSSA476 (TSB) or V. cholerae SAD30 (LB); 384-well bacterial growth screen at 25 uM, OD600 relative to DMSO control. The following applies: relative growth, OD600, LB; 25 µM; inhibitor.
`CC(=O)N(C)Cc1ccc(C(=O)CCl)cc1` [10-H04, N-{[4-(2-chloroacetyl)phenyl]methyl}-N-methylacetamide]: the “% of control remaining” value worked out at 100.682%.

Turning to `Cc1noc(C)c1CN(C)C(=O)CCl` [5-G06, 2-chloro-N-[(3,5-dimethyl-1,2-oxazol-4-yl)methyl]-N-methylacetamide], the “% of control remaining” value was determined as 92.4661%.

Consider `N#Cc1ccccc1NC(=O)CCl` [5-P04, 2-chloro-N-(2-cyanophenyl)acetamide], for which the “% of control remaining” value amounted to 116.339%.

On to `N#CC(=Cc1ccccc1Cl)C(=O)Nc1cccc2ncccc12` [8-C15, 3-(2-chlorophenyl)-2-cyano-N-(quinolin-5-yl)prop-2-enamide], for which the “% of control remaining” value came out at 75.9347%.

As for `C=CC(=O)Nc1ccc(S(=O)(=O)N(C)C)c(C)c1` [2-E06, N-[4-(dimethylsulfamoyl)-3-methylphenyl]prop-2-enamide], the “% of control remaining” value turned out to be 93.4382%.

Take `N#Cc1ccc(OC2CN(C(=O)CCl)C2)cc1` [5-K07, 4-{[1-(2-chloroacetyl)azetidin-3-yl]oxy}benzonitrile]: the “% of control remaining” value is recorded as 141.893%.

Turning to `CCc1nocc1CN(C)C(=O)CCl` [5-B11, 2-chloro-N-[(3-ethyl-1,2-oxazol-4-yl)methyl]-N-methylacetamide], the “% of control remaining” value came out at 90.6168%.

As to `C=CC(=O)N1CCCC(CS(=O)(=O)NC)C1` (stereo not shown) [2-E18, N-methyl-1-[1-(prop-2-enoyl)piperidin-3-yl]methanesulfonamide], the “% of control remaining” value was 95.4453%.

With `O=C1C=CC(=O)N1c1ccccc1Sc1ccc(Cl)cc1` [10-A03, 1-{2-[(4-chlorophenyl)sulfanyl]phenyl}-2,5-dihydro-1H-pyrrole-2,5-dione], the “% of control remaining” value stood at 28.6772%.

On to `CC(=O)N1CCc2cc(C(=O)C(C)Cl)ccc21` (stereo not shown) [10-L22, 1-(1-acetyl-2,3-dihydro-1H-indol-5-yl)-2-chloropropan-1-one], for which the “% of control remaining” value is recorded as 100.214%.

With `COc1ccc(CCN2C(=O)C=CC2=O)cc1` [10-A05, 1-[2-(4-methoxyphenyl)ethyl]-2,5-dihydro-1H-pyrrole-2,5-dione], the “% of control remaining” value amounted to 35.8465%.

Regarding `CCC(=O)Nc1ccc(C(=O)CCl)cc1` [10-C03, N-[4-(2-chloroacetyl)phenyl]propanamide], the “% of control remaining” value came out at 111.903%.

In the case of `N#CC(=Cc1cccc(Cl)c1Cl)C(=O)NCCc1ccccc1` [8-J06, 2-cyano-3-(2,3-dichlorophenyl)-N-(2-phenylethyl)prop-2-enamide], the “% of control remaining” value was 78.9259%.

`O=C(CCl)N(Cc1nc(C2CCCCCC2)no1)C1CC1` [7-B16, 2-chloro-N-[(3-cycloheptyl-1,2,4-oxadiazol-5-yl)methyl]-N-cyclopropylacetamide]: the “% of control remaining” value turned out to be 80.2247%.

Regarding `CC(Cl)C(=O)NCCc1nc2cc(F)ccc2s1` (stereo not shown) [7-P11, 2-chloro-N-[2-(5-fluoro-1,3-benzothiazol-2-yl)ethyl]propanamide], the “% of control remaining” value is listed as 81.4142%.

On to `Cc1ccc(N2C(=O)C=CC2=O)c([N+](=O)[O-])c1` [10-N13, 1-(4-methyl-2-nitrophenyl)-2,5-dihydro-1H-pyrrole-2,5-dione], for which the “% of control remaining” value is listed as 27.1186%.

As for `Cc1cc(NC(=O)CN(C)C(=O)C(C)Cl)no1` (stereo not shown) [7-M19, 2-chloro-N-methyl-N-{[(5-methyl-1,2-oxazol-3-yl)carbamoyl]methyl}propanamide], the “% of control remaining” value was found to be 81.8107%.

In the case of `CCCCNC(=O)C(C#N)=Cc1ccc2c(c1)OCCO2` [9-G11, N-butyl-2-cyano-3-(2,3-dihydro-1,4-benzodioxin-6-yl)prop-2-enamide], the “% of control remaining” value is listed as 85.724%.

On to `O=C(CCl)c1c[nH]c2ccncc12` [10-K05, 2-chloro-1-{1H-pyrrolo[3,2-c]pyridin-3-yl}ethan-1-one], for which the “% of control remaining” value worked out at 101.305%.

`N#CC(=Cc1ccc(C#N)cc1)C(=O)Nc1cccc(Cl)c1Cl` [8-J05, 2-cyano-3-(4-cyanophenyl)-N-(2,3-dichlorophenyl)prop-2-enamide]: the “% of control remaining” value is recorded as 72.9436%.

With `C=CC(=O)NC1(C(N)=O)Cc2ccccc2C1` [2-D15, 2-(prop-2-enamido)-2,3-dihydro-1H-indene-2-carboxamide], the “% of control remaining” value was found to be 88.8063%.

In the case of `Cc1ccc(C(=O)c2c(NC(=O)CCl)sc3c2CCCC3)cc1` [6-A12, 2-chloro-N-[3-(4-methylbenzoyl)-4,5,6,7-tetrahydro-1-benzothiophen-2-yl]acetamide], the “% of control remaining” value came to 94.644%.

As to `O=C(CCl)Cc1cccc(F)c1` [10-C11, 1-chloro-3-(3-fluorophenyl)propan-2-one], the “% of control remaining” value is given as 7.637%.

As to `O=C(CCl)c1cn(-c2cccc(C(F)(F)F)c2)nn1` [10-C09, 2-chloro-1-{1-[3-(trifluoromethyl)phenyl]-1H-1,2,3-triazol-4-yl}ethan-1-one], the “% of control remaining” value is 24.9367%.

`NC(=O)c1coc(C(=O)CCl)c1` [10-C05, 5-(2-chloroacetyl)furan-3-carboxamide]: the “% of control remaining” value is given as 96.1621%.

Consider `O=C(CCl)Nc1nnc(-c2ccccc2Cl)s1` [6-K17, 2-chloro-N-[5-(2-chlorophenyl)-1,3,4-thiadiazol-2-yl]acetamide], for which the “% of control remaining” value is 95.8574%.

For `CCN(CC)c1ccc(NC(=O)CCl)cc1` [6-N10, 2-chloro-N-[4-(diethylamino)phenyl]acetamide], the “% of control remaining” value came to 90.5489%.

Regarding `CC(=O)NCCc1ccc(C(=O)CCl)cc1` [10-N03, N-{2-[4-(2-chloroacetyl)phenyl]ethyl}acetamide], the “% of control remaining” value came out at 115.8%.

On to `CSc1ccccc1NC(=O)C(C)Cl` (stereo not shown) [4-M12, 2-chloro-N-[2-(methylsulfanyl)phenyl]propanamide], for which the “% of control remaining” value was 94.8889%.

On to `O=C(CCl)Nc1cccc(S(=O)(=O)N=C2CCCCCN2)c1` [4-D08, N-{3-[(azepan-2-ylidene)sulfamoyl]phenyl}-2-chloroacetamide], for which the “% of control remaining” value is recorded as 107.656%.

For `Cc1ccc(-n2c(C)cc(C(=O)CCl)c2C)cc1F` [10-C06, 2-chloro-1-[1-(3-fluoro-4-methylphenyl)-2,5-dimethyl-1H-pyrrol-3-yl]ethan-1-one], the “% of control remaining” value is listed as 94.9153%.

Take `O=C1C=CC(=O)N1c1ccc(SC(F)F)cc1` [10-A18, 1-{4-[(difluoromethyl)sulfanyl]phenyl}-2,5-dihydro-1H-pyrrole-2,5-dione]: the “% of control remaining” value is 28.9889%.

For the compound `CC(Cl)C(=O)Nc1c(C(C)C)cccc1C(C)C` (stereo not shown) [4-B15, N-[2,6-bis(propan-2-yl)phenyl]-2-chloropropanamide], the “% of control remaining” value is on record as 91.4384%.

For the compound `COc1ccc(NC(=O)C(C)Cl)c([N+](=O)[O-])c1` (stereo not shown) [6-B08, 2-chloro-N-(4-methoxy-2-nitrophenyl)propanamide], the “% of control remaining” value is 90.3972%.

On to `Cc1cc(C(=O)CCl)c(C)n1CCc1ccccc1` [10-B18, 2-chloro-1-[2,5-dimethyl-1-(2-phenylethyl)-1H-pyrrol-3-yl]ethan-1-one], for which the “% of control remaining” value amounted to 95.3828%.

On to `Cc1ccccc1NC(=O)C(C#N)=Cc1cc2c(cc1[N+](=O)[O-])OCO2` [9-P11, 2-cyano-N-(2-methylphenyl)-3-(6-nitro-1,3-dioxaindan-5-yl)prop-2-enamide], for which the “% of control remaining” value is 84.5003%.

Regarding `O=C1C=CC(=O)N1c1ccc(OC(F)F)cc1` [10-P11, 1-[4-(difluoromethoxy)phenyl]-2,5-dihydro-1H-pyrrole-2,5-dione], the “% of control remaining” value stood at 36.7816%.

`CC(Cl)C(=O)N1CCN(CCOc2ccc3c(c2)CCC3)CC1` (stereo not shown) [6-H17, 2-chloro-1-{4-[2-(2,3-dihydro-1H-inden-5-yloxy)ethyl]piperazin-1-yl}propan-1-one]: the “% of control remaining” value was found to be 64.6128%.

With `CS(=O)(=O)N1CCCc2cc(C(=O)CCl)ccc21` [10-H19, 2-chloro-1-(1-methanesulfonyl-1,2,3,4-tetrahydroquinolin-6-yl)ethan-1-one], the “% of control remaining” value is reported as 22.9106%.

On to `Cc1ccc(Sc2ccc(NC(=O)CCl)cc2)cc1C` [4-G03, 2-chloro-N-{4-[(3,4-dimethylphenyl)sulfanyl]phenyl}acetamide], for which the “% of control remaining” value was found to be 107.311%.

In the case of `CN(CC(=O)Nc1cccc(Cl)c1)C(=O)CCl` [5-F18, 2-chloro-N-{[(3-chlorophenyl)carbamoyl]methyl}-N-methylacetamide], the “% of control remaining” value came out at 84.0601%.

As for `C=CC(=O)N(Cc1ccc(F)cn1)c1cnn(C2CCCC2)c1C` [1-D11, N-(1-cyclopentyl-5-methyl-1H-pyrazol-4-yl)-N-[(5-fluoropyridin-2-yl)methyl]prop-2-enamide], the “% of control remaining” value was found to be 86.846%.

Regarding `O=C1C=CC(=O)N1c1ccc(F)c(Cl)c1` [10-D15, 1-(3-chloro-4-fluorophenyl)-2,5-dihydro-1H-pyrrole-2,5-dione], the “% of control remaining” value was determined as 25.716%.

Consider `Cc1cc(C(=O)CCl)c(C)n1-c1ccc(C(F)(F)F)cc1` [10-J14, 2-chloro-1-{2,5-dimethyl-1-[4-(trifluoromethyl)phenyl]-1H-pyrrol-3-yl}ethan-1-one], for which the “% of control remaining” value turned out to be 98.4999%.

Consider `N#CC(=Cc1ccc(O)cc1)C(=O)Nc1cc(Cl)ccc1Cl` [9-F03, 2-cyano-N-(2,5-dichlorophenyl)-3-(4-hydroxyphenyl)prop-2-enamide], for which the “% of control remaining” value is listed as 117.947%.

With `Cc1ccc(CC(=O)CCl)cc1` [10-O13, 1-chloro-3-(4-methylphenyl)propan-2-one], the “% of control remaining” value is given as 100.058%.

On to `C=CC(=O)N1CCC[C@H]1C(=O)Nc1cccc(C)n1` [1-B10, (2S)-N-(6-methylpyridin-2-yl)-1-(prop-2-enoyl)pyrrolidine-2-carboxamide], for which the “% of control remaining” value came to 90.0393%.

As to `CC(Cl)C(=O)Nc1ccccc1Sc1ccccc1` (stereo not shown) [6-H10, 2-chloro-N-[2-(phenylsulfanyl)phenyl]propanamide], the “% of control remaining” value was found to be 56.4224%.

`O=C(CCl)Cc1c(Cl)cccc1Cl` [10-K15, 1-chloro-3-(2,6-dichlorophenyl)propan-2-one]: the “% of control remaining” value is 45.6653%.

In the case of `Cc1cc(C)cc(-n2c(C)cc(C(=O)CCl)c2C)c1` [10-E04, 2-chloro-1-[1-(3,5-dimethylphenyl)-2,5-dimethyl-1H-pyrrol-3-yl]ethan-1-one], the “% of control remaining” value was determined as 92.1099%.

As for `CCS(=O)(=O)N1CCc2cc(C(=O)CCl)ccc21` [10-E18, 2-chloro-1-[1-(ethanesulfonyl)-2,3-dihydro-1H-indol-5-yl]ethan-1-one], the “% of control remaining” value is recorded as 27.8979%.

Take `Cc1nn(CCC(=O)N2CCSSCC2)c(C)c1[N+](=O)[O-]` [10-J05, 3-(3,5-dimethyl-4-nitro-1H-pyrazol-1-yl)-1-(1,2,5-dithiazepan-5-yl)propan-1-one]: the “% of control remaining” value stood at 92.1099%.

Consider `COCCn1c(C)cc(C(=O)CCl)c1C` [10-D13, 2-chloro-1-[1-(2-methoxyethyl)-2,5-dimethyl-1H-pyrrol-3-yl]ethan-1-one], for which the “% of control remaining” value worked out at 99.9026%.

In the case of `Cn1ccc(C(=O)CCl)c1` [10-D08, 2-chloro-1-(1-methyl-1H-pyrrol-3-yl)ethan-1-one], the “% of control remaining” value amounted to 103.176%.

For the compound `CC(Cl)C(=O)Nc1ccc2c(c1)CCC2` (stereo not shown) [5-C19, 2-chloro-N-(2,3-dihydro-1H-inden-5-yl)propanamide], the “% of control remaining” value is reported as 86.9181%.

In the case of `CN1C(=O)Cc2cc(C(=O)CCl)ccc21` [10-G07, 5-(2-chloroacetyl)-1-methyl-2,3-dihydro-1H-indol-2-one], the “% of control remaining” value turned out to be 54.3931%.

With `C=CC(=O)NCC1CNC(=O)c2ccccc21` (stereo not shown) [2-F17, N-[(1-oxo-1,2,3,4-tetrahydroisoquinolin-4-yl)methyl]prop-2-enamide], the “% of control remaining” value was found to be 90.0415%.

Turning to `CC(Cl)C(=O)c1ccc(NS(C)(=O)=O)cc1` (stereo not shown) [10-A08, N-[4-(2-chloropropanoyl)phenyl]methanesulfonamide], the “% of control remaining” value is recorded as 98.4999%.
